Among all 65,000 compounds or so, about 2,100 (3.2%) showed an effect of 50% or more. The median lay at about -52%. The sample as a whole holds a higher share of strong results than the screen did.
System: Plasmodium falciparum
Experiment: Screen against P. falciparum Asexual Blood Stage (ABS), at 5uM
Type: functional, Dd2
Settings: tested at 5 uM

Row | SMILES | INHIBITION [%]
1 | Cc1cnc(CCNc2cccc(CC3CCCNC3)n2)s1 (centres undefined) | 65.5
2 | CN1CC(c2ccccc2)CC2(CCN(C(=O)c3ccccc3)CC2)C1 (centres undefined) | 18.1
3 | Cc1ccc(C(CNCc2nccn2C)N2CCOCC2)s1 (centres undefined) | -28.6
4 | CNC(=O)CN1CCCC12CCN(C(=O)c1ccc(F)cc1)CC2 | -39
5 | COc1ccc(CN2C[C@@H](CN(C)C)[C@@H](CO)C2)cc1CN1CCCC1 | -71
6 | O=C1N[C@@H]2CCN(C(=O)C3CCC3)[C@@H]2C(=O)N1c1ccc(F)cc1 | 32
7 | CN(C)C(=O)CN1CCc2ncnc(NC3CCC3)c2CC1 | -76.8
8 | Cc1cnn(CC(C)NCc2nc(-c3cccs3)no2)c1 (centres undefined) | -73.4
9 | CCc1ccc(CN(C/C=C/c2ccccc2)CCOC)nc1 | 54.8
10 | CCc1ccc(CN2CCc3c(nnn3C)C2COC)cc1 (centres undefined) | -44.1
11 | COC[C@]1(O)CCN(C2CCN(c3ccc(Cl)cc3)CC2)CC1(C)C | 34.4
12 | CN1[C@@H]2CC[C@H]1CN(C(=O)c1nnc3n1CCCCC3)CC2 | -58.6
13 | c1cc(CNCCc2cn3ccccc3n2)c2c(c1)OCCCO2 | -57.2
14 | CCS(=O)(=O)NCCNCc1ccc(Cl)c2cccnc12 | 61.5
15 | CNS(=O)(=O)c1cccc(C(C)NCc2cccc(O)c2)c1 (centres undefined) | 3.69
16 | N#Cc1cc(C#N)c(SCC(=O)NCc2ccc(F)cc2)nc1N | -74.4
17 | COc1ccc(-c2cc(CNc3ncnc4c3CCNCC4)no2)cc1 | 16
18 | O=C(CCN1CCCO1)NC1CCCN(CC2CCCCC2)C1 (centres undefined) | -105
19 | O=C1NCCCC12CCN(Cc1ccc(-c3ccccc3)s1)C2 (centres undefined) | -138
20 | COc1ccc(C[C@H]2CN(c3nnc(C)s3)CC[C@H]2OC)cc1 | -2.98
21 | CCn1cc(S(=O)(=O)N2CCC(C)Sc3ccccc32)cn1 (centres undefined) | -0.433
22 | O=C(C1CCCC1)N1CCCC(c2cccc(-n3ccnc3)n2)C1 (centres undefined) | -46.4
23 | N#Cc1ccc(NCCCN2C(=O)COc3ccccc32)nc1 | -30.6
24 | O=C1CCC2(CCCN(C(=O)c3cnccn3)CC2)N1 (centres undefined) | 51.9
25 | CC(C)COC(=O)N1CC(=O)N(CCc2ccccc2)CC(O)C1 (centres undefined) | -47.8
26 | c1ccc(N2CCC(NCc3cccc4cn[nH]c34)C2)cc1 (centres undefined) | -37.2
27 | Cc1cc(CN2CCCC2Cn2cccn2)no1 (centres undefined) | -13.9

Row | SMILES | INHIBITION [%]
28 | Cn1c(=O)c2c(n3ncnc13)NC(=O)CC2c1ccc(F)cc1 (centres undefined) | -53.6
29 | CCCn1ncc(-c2ccnc(N[C@@H]3C[C@H]4CC[C@@H]3C4)n2)c1C | -34.5
30 | CN(C)c1ncc(I)c(C2CCCN2C)n1 (centres undefined) | 20.7
31 | CC1CCN(CCCNS(=O)(=O)Cc2ccccc2F)CC1 | 28.5
32 | Cc1nc(N)ncc1C(=O)N1CCCC(CCc2ccc(F)cc2)C1 (centres undefined) | 38
33 | COc1ccc2c(c1)C(=O)NC1(CC2)CCN(Cc2ccncc2)C1 (centres undefined) | -28.2
34 | CN1CCN(c2ccccc2NC(=O)c2ccco2)CC1 | 32.7
35 | Cc1nc(CNC(=O)Nc2ccc3c(c2)CCCN3C)sc1C | 60.4
36 | Cc1cc2c(=O)n3c(nc2s1)CCN(Cc1[nH]cnc1C)CC3 | -96.3
37 | c1cnc(N2CCC3(COCc4cnc(-c5cccnc5)nc43)C2)nc1 (centres undefined) | -78.5
38 | Cn1ccnc1CN1CCN(Cc2ccncc2)[C@@H]2CS(=O)(=O)C[C@@H]21 | -33.9
39 | COc1ccc2[nH]nc(CN3CCC(C(C)N(C)C)CC3)c2c1 (centres undefined) | 64.4
40 | CN(C)c1ccc(CNC2(c3ccc(F)cc3)CCOCC2)cc1F | 28.8
41 | c1csc(CN2CC3(CCN(Cc4ccsc4)C3)C2)n1 | -42.4
42 | CCNC(=O)O[C@H]1COCCN(c2nc3ccccc3s2)C1 | 54.8
43 | COc1ccc(C[C@H]2CN(Cc3ccoc3)CC[C@@H]2OC)cc1 | 64.8
44 | CCOC(=O)N1CC(=O)N(Cc2ccc(OC)cc2)CC(O)C1 (centres undefined) | -109
45 | COCC(=O)N1CCC2(CC1)COc1ccccc1S(=O)(=O)N(C)C2 | -129
46 | CN(C)c1ccc(CNC2=NCCCN2)cc1 | -56.7
47 | CCCNCc1cc2c(C)cc(C)cc2n2c(=O)n(C)nc12 | -36.8
48 | Cc1cnn(C2CN(CC(O)c3ccc(F)cc3)C2)c1 (centres undefined) | 57.4
49 | CS(=O)(=O)CCC(=O)N1C[C@H]2CC[C@@H](C1)N(Cc1ccccc1)C2=O | -72.6
50 | CCCc1nc2c(c(C)c(C)n2Cc2ccccn2)c(N)c1CC | 59.4
51 | Cc1cnn(C2CCCN(C(=O)c3cccc(Cn4ccnc4)c3)C2)c1 (centres undefined) | -112
52 | CCn1c(=O)c2sccc2n(CC(=O)Nc2cccc(Cl)c2)c1=O | -40
53 | CSCCCN1C[C@H](NC(=O)c2ccc(CO)cc2)[C@@H](C2CC2)C1 | 17.3
54 | Clc1cccc(C(CNCc2cccnc2)N2CCOCC2)c1 (centres undefined) | 56.9
